FMDV inh = High Throughput Screening for Foot and Mouth Disease Virus Antivirals. AID 1159524, 2015. Potency, µM (titrated, usually from 57.9 µM), for the others: at the highest dose activity change, negative = inhibition, most hits filed as inhibitors. actives 1.2% (n = 410,000). FMDV antiviral cell-based qHTS; calls by dose curve; tested in HEK293T cells; further: read-out not given here; potency means the concentration at half of the fitted maximal effect; nearly all actives have a fitted effect of over 45% in size
FBPA Giardia inh = qHTS Assay for Inhibitors of Fructose-1,6-bisphosphate Aldolase from Giardia Lamblia | A8B2U2 | purified Giardia FBPA | Potency, µM (top dose mostly 59.6 µM), without a hit: at the highest dose activity, negative = inhibition, most hits filed as inhibitors | actives 0.71% (n = 290,000) | AID 2451, 2010; further: potency means the concentration at half of the fitted maximal effect; nearly all actives have a fitted effect of over 55% in size
Target sequence (A8B2U2 whole entry, looked up): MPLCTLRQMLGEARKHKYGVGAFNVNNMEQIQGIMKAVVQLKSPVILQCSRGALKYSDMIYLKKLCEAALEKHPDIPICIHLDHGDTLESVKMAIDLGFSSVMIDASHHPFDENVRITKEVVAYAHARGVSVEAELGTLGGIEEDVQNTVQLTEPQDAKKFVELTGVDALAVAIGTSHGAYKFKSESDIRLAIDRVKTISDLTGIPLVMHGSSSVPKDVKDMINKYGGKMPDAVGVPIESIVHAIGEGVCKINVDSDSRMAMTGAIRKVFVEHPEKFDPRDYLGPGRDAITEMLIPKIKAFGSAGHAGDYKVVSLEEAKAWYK
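Giardia FBPA (40 nM reagent) was preincubated 10 min at RT with compound (up to 57.5 uM final), then substrate plus GAPDH/TPI/NAD/arsenate coupling system with diaphorase/resazurin was added; resorufin fluorescence (525/598 nm) was read after 20 min.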
TbPYK inhibitor = qHTS of Trypanosoma Brucei Inhibitors | actives 0.12% (n = 410,000) | pyruvate kinase (Trypanosoma brucei), Q57TT1 | AID 624173, 2012 | Potency, µM (titrated, usually from 76.8 µM), for inactives: top-dose activity, negative = inhibition, most hits filed as inhibitors | TbPYK enzyme, Kinase-Glo Plus ATP luminescence, 45 min; further: potency means the concentration at half of the fitted maximal effect; nearly all actives have a fitted effect of over 50% in size
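Glycolytic pyruvate kinase of T. brucei was incubated with substrate, test compound and 130 uM ADP for 45 minutes at room temperature. Luminescent Kinase-Glo Plus signal was measured after 10 minutes.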
Sm TGR inh = qHTS Assay for the Inhibitors of Schistosoma Mansoni Peroxiredoxins; Schistosoma mansoni thioredoxin glutathione reductase (TGR), Q962Y6; Potency, µM (highest dose often 114 µM), inactives show at the highest dose activity change, negative = inhibition, actives largely listed as inhibitors; AID 485364, 2010; actives 3% (n = 360,000); purified TGR, DTNB reduction, TNB absorbance 405 nm; further: potency means the concentration at half of the fitted maximal effect; nearly all actives have a fitted effect of over 60% in size
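Kinetic colorimetric format: TGR-catalysed, NADPH-driven DTNB reduction monitored via TNB absorbance. Enzyme dispensed at 20 nM; compound exposure 15 min at room temperature before reaction start.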
HCMV antiviral = qHTS Assay for inhibitors of the human cytomegalovirus (HCMV); activity change, negative = inhibition, % at 57.5 µM; AID 1259415, 2018; actives 4.5% (n = 410,000); HFF cells, HCMV-luciferase reporter, 72 h; hits give low values; in the data active means activity change below about -60%; inconclusive means no clear call, values can overlap the other calls; inactive means above about -39%
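Two compound doses tested in HFFs infected with HCMV-luciferase, MOI 1 PFU/cell, 72 h at 37C. Lysate luminescence read with OneGlo; data normalized against buffer-only and 10uM Salinomycin inhibitor controls.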
RE007 growth inh = qHTS Assay for Inhibitors of the HIV-1 protein Vpr; S. pombe RE007 Vpr strain, BacTiter-Glo ATP luminescence, 24 h; AID 651644, 2012; actives 0.21% (n = 360,000); Potency, µM (series often up to 92.2 µM), without a hit: top-dose activity change, negative = less growth, most hits filed as inhibitors; active means well fitted falling curve with a large enough effect; inconclusive means small, poorly fitted or top-dose-only effect; inactive means no such curve, though single readings can be large or run the other way; further: potency means the concentration at half of the fitted maximal effect; nearly all actives have a fitted effect of over 50% in size
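Fission yeast RE007 carrying one integrated HIV-1 vpr copy, seeded at OD 0.01 in PMG+AL medium with 23 nL pinned compound. Grown 24 h at 30 degrees; viability read by BacTiter-Glo luminescence after 5 min.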
The depositor's hits bear a star; ? = inconclusive; / = no result shown; [ ] = remark or other dose. In the library only some 7.7% were active in any assay of this set; here they are far more common. Unless noted, the call rests on the fitted dose curve; in most records, active means well fitted curve in the direction sought with a large enough effect; inconclusive means small, poorly fitted or top-dose-only effect, or another doubt; inactive means no such curve, though single readings can be large; an effect the other way counts as inactive or inconclusive. On the % scale 0 is the no-effect control and ±100 the full control effect.

SMILES	FMDV inh	FBPA Giardia inh	TbPYK inhibitor	Sm TGR inh	HCMV antiviral	RE007 growth inh
CCOC(=O)C(Cc1ccccc1)(Nc1ccccc1OC)C(O)c1ccc(C#N)cc1 (centres undefined)	/	/	/	/	-66*	/
CCCOc1cc(N)ccc1C(=O)OCCN(CC)CC	-7%	-3%[21.7 µM]	-4%	-7%	-21	-12%[18.4 µM]
CC(C)(C)NC(=O)c1cccc(NC(=O)c2ccc(NC(=O)c3ccco3)cc2)c1	/	3%	9%	-5%	-33	9%
Cc1cc(-c2nn(-c3ccccc3F)cc2CN2CCC(C(N)=O)CC2)c(C)s1	-8%	1%	0%	45µM*	-13	-1%
COC(=O)c1ccc(Oc2ccc(S(=O)(=O)N3CCCCC3)cc2N)cc1	?	10%	-1%	-4%	-36	11%
COc1ccccc1CNC(=O)c1ccc(-c2nc(CS(=O)c3ccc(C)cc3)c(C)o2)cc1 (centres undefined)	?	/	-11%	13µM*	0	/
COc1ccc(-n2cc(-c3ccccc3)c3c(NCCc4ccc(OC)c(OC)c4)ncnc32)cc1	?	/	-1%	4%	?	/
COc1ccc(C[C@H]2CN3C(=NC[C@H]3Cc3ccccc3)N2CCNC(=O)c2ccc(C)c(Br)c2)cc1	?	-1%	0%	-22%	/	8%
COC(=O)C1C=CC(OC2OC(COC(C)=O)C(OC(C)=O)C(OC(C)=O)C2OC(C)=O)n2c(=O)n(-c3ccccc3)c(=O)n21 (centres undefined)	25µM*	/	-2%	/	-98*	34%
COC(=O)c1ccc(N2C(=O)CC(N(C)Cc3ccccc3)C2=O)cc1 (centres undefined)	-25%	5%	-5%	-4%	-15	6.3µM*
CCOc1ccc(NC(=O)Cn2c(=O)n(Cc3ccccc3)c(=O)c3sc4ccccc4c32)cc1	-19%	/	-3%	3%	15	/
Cn1nccc1C(=O)Nc1sc2c(c1C#N)CCCC2	36%	/	-4%	-6%	61	-8%
Clc1ccccc1NC1=NCCCS1	9%	7%	-3%	3%	?	-8%
COc1ccc(OCC(O)CNC(C)c2ccccc2)cc1 (centres undefined)	-1%	-22%	5%	14%	?	11%
Cc1ccccc1CSCCNC(=S)Nc1ccccc1	26%	-3%	6%	13%	-83*	5%
COc1ccccc1-c1nnc2sc(-c3ccc(N(C)C)cc3)nn12	-2%	8%	11%	-9%	-93*	-15%
Cc1ccc(CCNS(=O)(=O)c2ccc3c(c2)C(C(C)C)C(=O)N3)cc1 (centres undefined)	-3%	/	4%	5%	-10	/
CC(CNC(=O)[C@@H](Cc1ccccc1)NC(=O)[C@H]1O[C@@H](n2cnc3c(=O)[nH]c(N)nc32)[C@H](O)[C@@H]1O)c1ccccc1 (some centres undefined)	/	/	/	/	-23	/
CCOC(=O)c1ccccc1NC(=O)N(Cc1ccc(CC)cc1)Cc1cn[nH]c1-c1ccc(OC)cc1	?	/	-2%	0%	-63*	/
COc1cc(/C=C2\C(=O)NC(=O)N(c3ccccc3)C2=O)c([N+](=O)[O-])cc1OC	-30%	?	?	1.6µM*	48	-14%
CCOc1cccc(C=NNC(=O)C(=O)Nc2cccc(C(F)(F)F)c2)c1O	/	/	/	/	-62*	/
CC(=O)Nc1nc(-c2ccc3c(c2)CCN3C(=O)C2CC2)c(C)s1	52%	/	-6%	-7%	-98*	-11%
COC(=O)c1ccc(NC(=O)C2CCN(C(=O)c3cc(OC)c(OC)c(OC)c3)CC2)cc1	-7%	2%	-14%	3%	-101*	255%
O=c1[nH][nH]c(C(F)(F)F)c1C=NCc1cccs1	-26%	0%	8%	-3%	-65*	5%
O=[N+]([O-])c1cc(S(=O)(=O)C(F)(F)F)ccc1Sc1nc2ccccc2[nH]1	?	-11%	2%	28µM*	-103*	-8%
SMILES	FMDV inh	FBPA Giardia inh	TbPYK inhibitor	Sm TGR inh	HCMV antiviral	RE007 growth inh
CCN(CC)C(=O)c1ccc(S(=O)(=O)N2CCC(c3nc4ccccc4s3)CC2)cc1	/	-5%	2%	0%	-96*	-2%
Cc1ccc(C(=O)c2c(N)c(C(=O)Nc3cccc(C(F)(F)F)c3)c3ccccn23)cc1	-18%	/	5%	-3%	2	/
COc1cc(=O)n2c(c1C(=O)N(C)Cc1nonc1C)CCN(Cc1ccsc1)CC2	4%	/	/	/	/	/
O=C1CCc2c(ccc3ccccc23)O1	-18%[146 µM]	0%	/	/	/	/
COc1ccc(-c2cc(C(=O)N3CCN(C(c4ccccc4)c4ccccc4)CC3)no2)cc1	-14%	0%	1%	0%	-14	-6%
CCCC(=O)N1CC2(CCN(C)CC2)c2c(n(C)c3cc(OC)ccc23)[C@H]1CO	/	/	/	/	17	/
CN1CCC(Oc2ccccc2Sc2ccccc2)CC1	?	-20%	-13%	1%	-77*	-5%
COc1cc2c(cc1OC)[C@@H]1N(C)c3ccccc3[C@@]13CCN[C@H]3C2	/	/	/	/	-2	/
CC(CCCN(C)C)C(Cc1ccccc1)c1ccccc1 (centres undefined)	-17%	/	1%	/	-78*	4%
Clc1cccc(Cl)c1Cn1cnc(=NCc2ccco2)c2[nH]cnc21	4%	3%	1%	-30%	-71*	8%
CCOC(=O)[C@]12CCC=C1N(Cc1ccccc1)C(=O)[C@H](CC(=O)NCc1ccc(OC)c(OC)c1)C2	-27%	/	1%	/	17	-10%
COc1ccc(C(=O)NNC(=O)CSc2nc(C(C)C)nc3ccccc23)cc1	-14%	-1%	4%	2%	-65*	1%
O=C(Oc1ccc([N+](=O)[O-])cc1)c1cncc(Br)c1	39%	-3%	-13%	18µM*	-25	24%
CCOC(=O)[C@H](CCc1ccccc1)N[C@@H](C)C(=O)N(CC(=O)O)C1Cc2ccccc2C1	/	/	3%	/	/	/
COc1ccc(C2=NS(=O)(=O)N(C)C(C(=O)Nc3ccc(OC)c(OC)c3)=C2)cc1	?	-12%	-10%	-3%	?	-3%
O=C(CN1C(=O)COc2ccc(S(=O)(=O)N3CCOCC3)cc21)N1CCN(c2ccccc2)CC1	-12%	/	-1%	2%	7	/
Cc1ccccc1CN1CCCN(Cc2ccc(Cl)cc2)S1(=O)=O	-8%	-6%	-5%	4%	-60*	7%
COc1ccc(OCCCC(=O)OCC(=O)c2ccc3c(c2)NC(=O)CO3)cc1	-17%	/	-3%	45µM*	-20	-4%
O=C(NC1CCCCC1)C(c1cccnc1)N(C(=O)CCl)c1ccccc1Cl (centres undefined)	-13%	3%	1%	?	-103*	-9%
